Bioassay records as filed in PubChem.
HEK293 tox = HEK 293 cell cytotoxicity; 94,000 compounds, 6.6% hits; HEK 293 viability, ATP luminescence (CellTiter-Glo), 48-72 h; Potency, µM (doses to about 115 µM), hits mostly inhibitors; further: nearly all actives have a fitted effect of over 60% in size
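qHTS cytotoxicity; HEK 293, 250 cells/well; compound pinned; 48 or 72 hr, 37 degree Celsius, 5% CO2, 95% humidity; CellTiter-Glo, 10 min RT; luminescence (ATP).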
hNpr1 antagonist = antagonists of human natriuretic peptide receptor Npr1. Potency, µM (top dose mostly 46.3 µM), hits mostly inhibitors. 76,000 compounds, 1.6% hits. HEK293 hNpr1 GloSensor cGMP, ANP-stimulated luminescence; calls by dose curve; further: nearly all actives have a fitted effect of over 60% in size
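Compound pre-incubated 30 min at room temperature on GloSensor-loaded HEK293 cells stably carrying hNpr1 and the pGS-40F cGMP biosensor. Stimulation uses hNppA at 0.1 nM final; luminescence is taken at baseline and 20 min post-agonist.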
NIH3T3 tox = kills NIH 3T3 cells; NIH 3T3 viability, CellTiter-Glo ATP luminescence, 48-72 h; Potency, µM (doses to about 96.7 µM), hits mostly inhibitors; 94,000 compounds, 4.3% hits; AID 1345082; further: nearly all actives have a fitted effect of over 55% in size
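Cytotoxicity is measured as loss of cellular ATP: NIH 3T3 cells (400/well) are exposed to compound for 48 or 72 hr at 37 °C, then CellTiter-Glo luminescence is imaged after 10 min at room temperature.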
GPT2 inhibitor = GPT2 alanine aminotransferase inhibition; Q8TD30; Recombinant GPT2, coupled pyruvate oxidase/HRP Amplex Red fluorescence; Potency, µM (highest dose often 57.7 µM), actives largely listed as inhibitors; 100,000 compounds, 0.25% hits; AID 1671188; further: nearly all actives have a fitted effect of over 60% in size
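GPT2 10ng/uL, a-KG 250uM, L-Ala 2mM, HEPES pH7.5 + 0.0001% Tween; 30 min RT. Then Amplex mix (PO/HRP/ThPP), 30 min RT dark, fluorescence. AOA 50uM used as positive control.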
Luciferase inh = Photinus pyralis luciferase inhibition | P08659 | purified P. pyralis luciferase, luminescence, biochemical | Potency, µM (series often up to 115 µM), usual class: inhibitors | 76,000 compounds, 2.5% hits | AID 1347043; further: nearly all actives have a fitted effect of over 65% in size
Target sequence (P08659 whole entry, looked up): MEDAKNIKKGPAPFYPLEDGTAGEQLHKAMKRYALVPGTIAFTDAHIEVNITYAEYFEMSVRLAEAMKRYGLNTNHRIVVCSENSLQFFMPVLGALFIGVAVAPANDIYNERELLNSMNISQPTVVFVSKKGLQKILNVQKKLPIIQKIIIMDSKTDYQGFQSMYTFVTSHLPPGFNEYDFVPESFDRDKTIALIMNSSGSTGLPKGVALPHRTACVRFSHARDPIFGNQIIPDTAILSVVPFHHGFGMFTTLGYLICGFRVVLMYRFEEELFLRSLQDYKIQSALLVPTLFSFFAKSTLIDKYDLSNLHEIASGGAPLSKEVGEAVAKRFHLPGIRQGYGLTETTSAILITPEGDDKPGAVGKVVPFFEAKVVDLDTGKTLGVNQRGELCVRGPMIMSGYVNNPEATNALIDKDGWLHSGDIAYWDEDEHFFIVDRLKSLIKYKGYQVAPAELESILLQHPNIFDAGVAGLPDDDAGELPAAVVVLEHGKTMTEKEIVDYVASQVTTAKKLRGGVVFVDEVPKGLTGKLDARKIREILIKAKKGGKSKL
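Cell-free enzyme assay, 10nM P. pyralis luciferase, luciferin and ATP each at 10uM. Inhibition profiled over a 6-point titration, read as luminescence.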
Hits are given with their value. Sampled rows, rich in hits. Any-hit rate of the full collection: about 10%. Unless noted, the call rests on the fitted dose curve; in most records, active means well fitted curve in the direction sought with a large enough effect; inconclusive means small, poorly fitted or top-dose-only effect, or another doubt; inactive means no such curve, though single readings can be large; an effect the other way counts as inactive or inconclusive.

Results for O=C(NCCCc1ccccc1)c1n[nH]c2c1CN(C(=O)c1ccc(F)cc1)CC2 ?
HEK293 tox: inconclusive; hNpr1 antagonist: inactive; NIH3T3 tox: 28.2µM; GPT2 inhibitor: inactive; Luciferase inh: inactive

Results for COc1ccc(N2CCN(C(=O)c3ccc4c(c3)C(O)CCCCCN4C)CC2)cc1 (stereo not drawn) ?
HEK293 tox: inconclusive; hNpr1 antagonist: inconclusive; NIH3T3 tox: inconclusive; GPT2 inhibitor: inactive; Luciferase inh: inactive

How did CCN(CC)C(=O)CCc1c(C)nn(-c2ccc(F)cc2)c1Oc1ccccc1C do in these assays?
HEK293 tox: inconclusive; hNpr1 antagonist: inactive; NIH3T3 tox: 40µM; GPT2 inhibitor: inactive; Luciferase inh: inactive

Results for COc1ccc(Nc2ccnc(N3CCN(C(=O)C4CCCC4)CC3)n2)cc1 ?
HEK293 tox: 28.2µM; NIH3T3 tox: inconclusive; GPT2 inhibitor: inactive

Results for CCCn1cc(-c2ccncc2)cc1C(=O)N1CCN(c2ccccn2)CC1 ?
HEK293 tox: inconclusive; hNpr1 antagonist: inconclusive; NIH3T3 tox: inconclusive; GPT2 inhibitor: inactive; Luciferase inh: inactive

Results for O=C(C[C@@H]1CCNC[C@@H]1Cc1cc(-c2ccccc2)on1)NCc1ccccc1 ?
HEK293 tox: inconclusive; hNpr1 antagonist: inactive; NIH3T3 tox: 100µM; GPT2 inhibitor: inconclusive; Luciferase inh: inactive

What do the screens show for `COc1cc(F)cc(-c2ncc3c(n2)OCCN(Cc2ccc(F)cc2F)C3=O)c1`?
HEK293 tox: inconclusive; hNpr1 antagonist: inconclusive; NIH3T3 tox: inconclusive; GPT2 inhibitor: inactive; Luciferase inh: inactive

Results for COc1ccc(CN2CCNc3cc(Nc4cccnc4)ncc3C2)cc1O ?
HEK293 tox: inconclusive; hNpr1 antagonist: inactive; NIH3T3 tox: inconclusive; GPT2 inhibitor: inactive; Luciferase inh: inactive

Results for Nc1nc2ccc(OC(F)(F)F)cc2s1 ?
GPT2 inhibitor: inactive

What do the screens show for `CCCCNC(=O)C1CCN(C(=O)c2nnn3c2COC(c2ccc(OC)cc2)C3)CC1` (stereo not drawn)?
HEK293 tox: inactive; hNpr1 antagonist: inactive; NIH3T3 tox: inactive; GPT2 inhibitor: inactive; Luciferase inh: inactive

How did COc1ccc(C(=O)N[C@H]2C[C@@H](c3nc(-c4ccc(Cl)cc4)no3)N(C)C2)cc1 do in these assays?
HEK293 tox: 56µM; hNpr1 antagonist: inconclusive; NIH3T3 tox: inconclusive; GPT2 inhibitor: inactive; Luciferase inh: inconclusive

Results for COc1ccc(-c2cc(N3CCCC(NC(=O)c4ccc(C)cc4)C3)n[nH]2)cc1 (stereo not drawn) ?
HEK293 tox: inconclusive; hNpr1 antagonist: inactive; NIH3T3 tox: inconclusive; GPT2 inhibitor: inactive; Luciferase inh: inconclusive

How did Cc1noc(C)c1-c1cc2cc(CO)oc2c(NCC2CCOCC2)n1 do in these assays?
HEK293 tox: inconclusive; hNpr1 antagonist: inactive; NIH3T3 tox: 22.4µM; GPT2 inhibitor: inactive; Luciferase inh: inactive

What do the screens show for `CC(=O)Nc1ccc(C(=O)N2CCCN(c3cc(-c4ccc(Cl)cc4)[nH]n3)CC2)cc1`?
HEK293 tox: inconclusive; hNpr1 antagonist: inactive; NIH3T3 tox: inactive; GPT2 inhibitor: inactive; Luciferase inh: inactive

Results for O=C(C[C@@H]1CCNC[C@@H]1Cc1cc(COc2ccccc2)on1)NCc1cccnc1 ?
HEK293 tox: inactive; hNpr1 antagonist: inactive; NIH3T3 tox: inactive; GPT2 inhibitor: inactive; Luciferase inh: inactive

How did O=C(c1cnn2ccccc12)N1CCC(Cc2cccc(CO)c2)C1 (stereo not drawn) do in these assays?
HEK293 tox: inconclusive; hNpr1 antagonist: 7.1µM; NIH3T3 tox: inconclusive; GPT2 inhibitor: inactive; Luciferase inh: inconclusive

How did c1ccc(CN2CCNc3cnc(Nc4ccncn4)cc3C2)cc1 do in these assays?
HEK293 tox: inconclusive; hNpr1 antagonist: inactive; NIH3T3 tox: inconclusive; GPT2 inhibitor: inconclusive; Luciferase inh: inactive

How did O=C(c1ccc(C(F)(F)F)cc1)N1CCC2(CC1)CNc1ccccc1[S+](=O)([O-])N2 do in these assays?
HEK293 tox: 50µM; hNpr1 antagonist: inactive; NIH3T3 tox: inactive; GPT2 inhibitor: inactive; Luciferase inh: inactive

What do the screens show for `CC(C)c1nc2c(c(-c3ccc(O)cc3)n1)CN([S+](=O)([O-])c1cccc(C(F)(F)F)c1)CC2`?
HEK293 tox: inconclusive; hNpr1 antagonist: inactive; NIH3T3 tox: 17.8µM; GPT2 inhibitor: inactive; Luciferase inh: inactive

Results for COc1cccc(-c2cc(C(=O)N3CCC(c4ccccc4)CC3)c3cnn(C)c3n2)c1 ?
HEK293 tox: 35µM; NIH3T3 tox: inconclusive

Results for COc1ccccc1CC(=O)Nc1ccc2ncnc(N3CCCC3)c2c1 ?
HEK293 tox: inconclusive; hNpr1 antagonist: inactive; NIH3T3 tox: inactive; GPT2 inhibitor: inactive; Luciferase inh: inactive

What do the screens show for `Cc1nc([C@@H]2CN(C(=O)c3ccc(Br)o3)C[C@H]2C(N)=O)n[nH]1`?
HEK293 tox: inactive; hNpr1 antagonist: inactive; NIH3T3 tox: inactive; GPT2 inhibitor: inactive; Luciferase inh: inactive

What do the screens show for `O=C(N[C@H]1CO[C@H]2[C@@H]1OC[C@@H]2Nc1nccc(-c2ccc(-c3ccccc3)cc2)n1)c1ccc2c(c1)OCO2`?
HEK293 tox: inactive; hNpr1 antagonist: inactive; NIH3T3 tox: inactive; GPT2 inhibitor: inactive; Luciferase inh: inactive

Results for COc1ccc(Nc2cc3c(cn2)CN(Cc2ccncc2)CCN3)cn1 ?
HEK293 tox: inconclusive; hNpr1 antagonist: inactive; NIH3T3 tox: inactive; GPT2 inhibitor: inactive; Luciferase inh: inactive

Results for O=C(NC[C@H]1O[C@H](Cc2cc(-c3ccc(F)cc3)on2)CC[C@@H]1O)NC1CCCCC1 ?
HEK293 tox: inconclusive; hNpr1 antagonist: 10µM; NIH3T3 tox: 89µM; GPT2 inhibitor: inactive; Luciferase inh: 71µM

What do the screens show for `CC(C)(C)c1ccc(C(=O)NCc2nnc3c(-c4nc(C5CC5)no4)cccn23)cc1`?
HEK293 tox: inconclusive; hNpr1 antagonist: inactive; NIH3T3 tox: inconclusive; GPT2 inhibitor: inactive; Luciferase inh: 16µM

What do the screens show for `COCCNc1cc(-c2ccnc(SC)n2)c2cc[nH]c2n1`?
HEK293 tox: inconclusive; hNpr1 antagonist: inactive; NIH3T3 tox: inconclusive; GPT2 inhibitor: inactive; Luciferase inh: inactive

How did Cc1noc(C)c1-c1cc2c(cc(C)n2C)c(Nc2ccncn2)n1 do in these assays?
HEK293 tox: inconclusive; hNpr1 antagonist: inactive; NIH3T3 tox: 20µM; GPT2 inhibitor: inconclusive; Luciferase inh: inactive
